PubChem BioAssay (Tox21)
Where “and” joins values, the source holds several entries; their conditions need not be identical. Equal values may be shown once. Inconclusive results are not listed. A call without a number means that no potency is given here. Some compounds were tested as several samples or in several runs, with calls that do not always agree. Calls of active or inactive are those of the source. Unless noted, the call rests on the fitted dose curve; in most records, active means well fitted curve in the direction sought with a large enough effect in the repeat runs; inconclusive means weak or mixed curves; inactive means no such curve, though single readings can be large; an effect the other way counts as inactive or inconclusive.

How the values were obtained:
[1] = qHTS assay to identify small molecule agonists of H2AX - cell viability counter screen (AID 1224847; calls by dose curve; further: nearly all actives have a fitted effect of over 30% in size; further: potency means the concentration at half of the fitted maximal effect)
Method in brief: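 We seed wild-type CHO-K1 cells overnight, treat them for 3 hr at 37C with compounds in 15-concentration series, and quantify remaining viability by CellTiter-Glo luminescence.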

[2] = qHTS assay to identify small molecule antagonists of the estrogen related receptor (ERR) signaling pathway from Tox21 library (AID 1224848); further: nearly all actives have a fitted effect of over 50% in size; further: potency means the concentration at half of the fitted maximal effect
Method in brief: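 Antagonist-mode screen of the Tox21 10K library in an NTP-provided ERR reporter cell line; 18 h compound exposure at 37 C, luminescence measured with ONE-Glo.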

[3] = qHTS assay to identify small molecule agonists of the estrogen related receptor (ERR) signaling pathway from Tox21 library (AID 1224849; calls by dose curve; further: nearly all actives have a fitted effect of over 15% in size); details: ERR reporter cell line, ONE-Glo luciferase, 18 h
Method in brief: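 Six hours post-seeding at 37 C/5% CO2, ERR cells receive DMSO-solubilised compounds; after 18 h at 37 C, ONE-Glo reagent is applied and luminescence recorded.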

[4] = qHTS RealTime-Glo MT Cell Viability Assay in HepG2 cells - 24 hour (AID 1224867); further: nearly all actives have a fitted effect of over 50% in size; further: potency means the concentration at half of the fitted maximal effect
Method in brief: (§1)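 Luminescence read-out: viable HepG2 cells reduce a prosubstrate to a NanoLuc substrate, giving a signal proportional to live cell number. Reads taken at 0, 8, 16, 24, 32 and 40 h of compound exposure at 37 C.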

[5] = qHTS RealTime-Glo MT Cell Viability Assay in HEK293 cells - 32 hour (AID 1224868); further: nearly all actives have a fitted effect of over 50% in size; further: potency means the concentration at half of the fitted maximal effect
Method in brief: (§2)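 Nonlytic real-time viability readout: viable cells convert prosubstrate to NanoLuc substrate, giving luminescence proportional to live cell number. HEK293, 600 cells/well, compound added after 5 h, continuous culture at 37 C.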

[6] = A CellTox Green Cytotoxicity Assay to monitor cytotoxicity in HEK293 cells - 0 hour (AID 1224869); further: nearly all actives have a fitted effect of over 50% in size
Method in brief: (§3)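 Seeding of HEK293 cells together with cytotoxicity dye preceded a 5 h incubation at 37 C/5% CO2. Test compounds in DMSO were then added and fluorescence monitored across 40 h.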

[7] = qHTS RealTime-Glo MT Cell Viability Assay in HepG2 cells - 40 hour (AID 1224870); further: nearly all actives have a fitted effect of over 50% in size; further: potency means the concentration at half of the fitted maximal effect
Method in brief: (§4)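 Real-time viability: cells seeded at 600 per well together with NanoLuc and cell-permeant prosubstrate, compounds added after 5 h incubation. Luminescence tracked at 0, 8, 16, 24, 32 and 40 h of exposure.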

[8] = qHTS RealTime-Glo MT Cell Viability Assay in HEK293 cells - 16 hour (AID 1224872); further: nearly all actives have a fitted effect of over 50% in size; further: potency means the concentration at half of the fitted maximal effect
Method in brief: as §2

[9] = qHTS RealTime-Glo MT Cell Viability Assay in HepG2 cells - 8 hour (AID 1224873); further: nearly all actives have a fitted effect of over 55% in size; further: potency means the concentration at half of the fitted maximal effect
Method in brief: as §4

[10] = qHTS RealTime-Glo MT Cell Viability Assay in HEK293 cells - 40 hour (AID 1224874); details: RealTime-Glo luminescence; max response: stronger effect = lower value; further: nearly all actives have a fitted effect of over 50% in size; further: potency means the concentration at half of the fitted maximal effect
Method in brief: (§5)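 Tox21 screen in HEK293 using RealTime-Glo MT chemistry, with cells and reagent co-dispensed. Luminescence proportional to viable cell number was captured at intervals during 40 h compound exposure at 37 C.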

[11] = A CellTox Green Cytotoxicity Assay to monitor cytotoxicity in HepG2 cells - 16 hour (AID 1224876); further: nearly all actives have a fitted effect of over 45% in size; further: potency means the concentration at half of the fitted maximal effect
Method in brief: (§6)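 Nonlytic assay: viable cells exclude the dye, so fluorescence scales with cell death. HepG2 at 600 cells/well, compounds added after 5 h, signal read across 40 h.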

[12] = A CellTox Green Cytotoxicity Assay to monitor cytotoxicity in HepG2 cells - 24 hour (AID 1224878); further: nearly all actives have a fitted effect of over 45% in size; further: potency means the concentration at half of the fitted maximal effect
Method in brief: as §6

[13] = qHTS RealTime-Glo MT Cell Viability Assay in HEK293 cells - 0 hour (AID 1224880); further: top concentration of the series differs between compounds; nearly all actives have a fitted effect of over 45% in size
Method in brief: as §5

[14] = A CellTox Green Cytotoxicity Assay to monitor cytotoxicity in HEK293 cells - 32 hour (AID 1224881); further: nearly all actives have a fitted effect of over 40% in size; further: potency means the concentration at half of the fitted maximal effect
Method in brief: as §3

[15] = A CellTox Green Cytotoxicity Assay to monitor cytotoxicity in HepG2 cells - 0 hour (AID 1224882); further: nearly all actives have a fitted effect of over 35% in size
Method in brief: as §6

[16] = qHTS assay to identify small molecule agonists of the hypoxia (HIF-1) signaling pathway (AID 1224846; active means well fitted activation curve with a large enough effect in the signal ratio in the repeat runs, not every such curve was filed as active; the % refers to the signal ratio)
Method in brief: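 Hypoxia-pathway activation was scored as increased beta-lactamase from an HRE-controlled reporter in ME-180 cells; plated at 2,000 cells per well with 0.5% dialyzed FBS, they were exposed 17 hrs to compounds and then given CCF4-AM.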

[17] = A CellTox Green Cytotoxicity Assay to monitor cytotoxicity in HEK293 cells - 40 hour (AID 1224871); further: nearly all actives have a fitted effect of over 45% in size; further: potency means the concentration at half of the fitted maximal effect
Method in brief: as §3

[18] = A CellTox Green Cytotoxicity Assay to monitor cytotoxicity in HEK293 cells - 24 hour (AID 1224875); further: nearly all actives have a fitted effect of over 45% in size; further: potency means the concentration at half of the fitted maximal effect
Method in brief: as §3

[19] = A CellTox Green Cytotoxicity Assay to monitor cytotoxicity in HepG2 cells - 40 hour (AID 1224879); further: nearly all actives have a fitted effect of over 40% in size; further: potency means the concentration at half of the fitted maximal effect
Method in brief: as §6

[20] = qHTS RealTime-Glo MT Cell Viability Assay in HepG2 cells - 32 hour (AID 1224877); further: nearly all actives have a fitted effect of over 55% in size; further: potency means the concentration at half of the fitted maximal effect
Method in brief: as §1

[21] = at 92.4 µM (top of the series) unless noted

## O=C1c2ccccc2C(=O)C1C(=O)C(c1ccccc1)c1ccc(Cl)cc1 (stereo not drawn)
[1]
  Potency: inactive
[2]
  Potency: 9.69 µM (active)
[3]; [21]
  activity change, positive = activation: -59.3% (inactive)
[4]
  Potency: inactive
[5]
  Potency: inactive
[6]
  Potency: inactive
[7]
  Potency: inactive
[8]
  Potency: inactive
[9]
  Potency: inactive
[10]
  max response: -21.2% (inactive)
[11]
  Potency: 49 µM (active)
[12]
  Potency: 54.9 µM (active)
[13]
  Potency: inactive
[14]
  Potency: inactive
[15]
  Potency: inactive

## CC(=O)c1cc(C(C)(C)C)cc2c1CCC2(C)C
[16]
  outcome: inactive
[2]
  Potency: inactive
[3]; [21]
  activity change, positive = activation: -2.02% (inactive)
[5]
  Potency: inactive
[6]
  Potency: inactive
[7]
  Potency: inactive
[17]
  Potency: 38.9 µM (active)
[9]
  Potency: inactive
[10]
  max response: -21.2% (inactive)
[18]
  Potency: 38.9 µM (active)
[13]
  Potency: inactive
[14]
  Potency: 38.9 µM (active)
[15]
  Potency: inactive

## O=c1[nH]c2ccccc2n1C1CCN(CCCC(c2ccc(F)cc2)c2ccc(F)cc2)CC1
[1]
  Potency: 45 µM (active)
[2]
  Potency: 10.9 µM (active) and 13.3 µM (active)
[3]; at 42.5 µM (top of the series)
  activity change, positive = activation: -52.6% (inactive)
[3]; at 92.4 µM (top of the series)
  activity change, positive = activation: -79.9% (inactive)
[4]
  Potency: 43.6 µM (active) and inactive
[5]
  Potency: 17.4 µM (active) and 16.9 µM (active)
[7]
  Potency: 30.9 µM (active) and inactive
[8]
  Potency: 13.8 µM (active) and 19 µM (active)
[9]
  Potency: 43.6 µM (active) and inactive
[10]
  Potency: 17.4 µM (active) and 16.9 µM (active)
[11]
  Potency: 49 µM (active) and inactive
[12]
  Potency: 43.6 µM (active) and inactive
[19]
  Potency: 19.5 µM (active) and 21.3 µM (active)
[13]
  Potency: inactive
[14]
  Potency: 49 µM (active) and inactive
[15]
  Potency: inactive

## CCCOCC(=Nc1ccc(Cl)cc1C(F)(F)F)n1ccnc1
[16]
  outcome: inactive
[1]
  Potency: 101 µM (active)
[5]
  Potency: 48.9 µM (active)
[8]
  Potency: 43.6 µM (active)
[10]
  Potency: 48.9 µM (active)
[18]
  Potency: 48.9 µM (active)
[11]
  Potency: 43.6 µM (active)
[12]
  Potency: 43.6 µM (active)
[19]
  Potency: 43.6 µM (active)
[13]
  Potency: inactive
[14]
  Potency: 48.9 µM (active)
[15]
  Potency: inactive

## CC(=O)OC1(c2ccccc2)CCN(CCc2ccccc2)CC1
[16]
  outcome: inactive
[5]
  Potency: 31.6 µM (active)
[6]
  Potency: inactive
[7]
  Potency: inactive
[8]
  Potency: 25.1 µM (active)
[9]
  Potency: inactive
[10]
  Potency: 28.2 µM (active)
[18]
  Potency: inactive
[11]
  Potency: inactive
[20]
  Potency: inactive
[12]
  Potency: inactive
[13]
  Potency: inactive
[14]
  Potency: inactive
[15]
  Potency: inactive

## c1cc[c]([Sb]([c]2ccccc2)[c]2ccccc2)cc1
[16]
  outcome: inactive
[4]
  Potency: inactive
[5]
  Potency: 54.9 µM (active)
[6]
  Potency: inactive
[7]
  Potency: inactive
[17]
  Potency: inactive
[9]
  Potency: inactive
[10]
  Potency: 54.9 µM (active)
[18]
  Potency: inactive
[11]
  Potency: inactive
[20]
  Potency: inactive
[12]
  Potency: inactive
[19]
  Potency: inactive
[13]
  Potency: inactive
[14]
  Potency: inactive
[15]
  Potency: inactive

## CCCN(CCC)CCc1c[nH]c2ccccc12
[16]
  outcome: inactive
[4]
  Potency: inactive
[5]
  Potency: inactive
[6]
  Potency: inactive
[7]
  Potency: inactive
[17]
  Potency: inactive
[8]
  Potency: inactive
[9]
  Potency: inactive
[10]
  max response: -15.2% (inactive)
[18]
  Potency: inactive
[11]
  Potency: inactive
[20]
  Potency: inactive
[12]
  Potency: inactive
[13]
  Potency: inactive
[14]
  Potency: inactive

## CC(C)(C)c1ccc(CSc2cnn(C(C)(C)C)c(=O)c2Cl)cc1
[16]
  outcome: inactive
[2]
  Potency: 0.0054 µM (active)
[3]; [21]
  activity change, positive = activation: -52.9% (inactive)
[5]
  Potency: 0.011 µM (active)
[6]
  Potency: inactive
[7]
  Potency: inactive
[17]
  Potency: inactive
[8]
  Potency: 0.436 µM (active)
[10]
  Potency: 0.0069 µM (active)
[11]
  Potency: inactive
[20]
  Potency: inactive
[12]
  Potency: inactive
[19]
  Potency: 43.6 µM (active)
[13]
  Potency: inactive
[14]
  Potency: inactive
[15]
  Potency: inactive

## C[C@]12CC[C@H](O)C[C@H]1CC[C@@H]1[C@@H]2C[C@@H](O)[C@]2(C)[C@@H](C3=CC(=O)OC3)CC[C@]12O
[1]
  Potency: inactive
[2]
  Potency: 3.06 µM (active)
[3]; [21]
  activity change, positive = activation: -63.4% (active)
[4]
  Potency: inactive
[5]
  Potency: 0.692 µM (active)
[6]
  Potency: inactive
[7]
  Potency: inactive
[17]
  Potency: inactive
[9]
  Potency: inactive
[10]
  Potency: 0.776 µM (active)
[18]
  Potency: inactive
[11]
  Potency: inactive
[20]
  Potency: inactive
[12]
  Potency: inactive
[19]
  Potency: inactive
[13]
  Potency: inactive
[14]
  Potency: inactive
[15]
  Potency: inactive

## CCCN(CCC)c1c([N+](=O)[O-])cc(S(N)(=O)=O)cc1[N+](=O)[O-]
[1]
  Potency: 89.8 µM (active)
[2]
  Potency: 48.6 µM (active)
[3]; [21]
  activity change, positive = activation: -56.8% (inactive)
[4]
  Potency: 43.6 µM (active)
[5]
  Potency: 18.5 µM (active)
[6]
  Potency: inactive
[7]
  Potency: 49 µM (active)
[8]
  Potency: 16.5 µM (active)
[9]
  Potency: 24.5 µM (active)
[10]
  Potency: 35.4 µM (active)
[18]
  Potency: 23.3 µM (active)
[11]
  Potency: 33.5 µM (active)
[20]
  Potency: 43.6 µM (active)
[12]
  Potency: 13.1 µM (active)
[19]
  Potency: 11 µM (active)
[13]
  Potency: inactive
[14]
  Potency: 26.2 µM (active)
[15]
  Potency: inactive

## Clc1ccc(C(c2ccccc2Cl)C(Cl)(Cl)Cl)cc1 (stereo not drawn)
[1]
  Potency: 101 µM (active) and 66.2 µM (active)
[2]
  Potency: 61.5 µM (active) and 40.2 µM (active)
[3]; at 42.5 µM (top of the series)
  activity change, positive = activation: -15.1% (inactive)
[3]; at 92.4 µM (top of the series)
  activity change, positive = activation: -41.5% (inactive)
[5]
  Potency: 49.3 µM (active) and inactive
[6]
  Potency: inactive
[7]
  Potency: inactive
[17]
  Potency: 43.9 µM (active) and inactive
[8]
  Potency: 49.3 µM (active) and inactive
[9]
  Potency: inactive
[10]
  Potency: 49.3 µM (active)
  max response: -21.7% (inactive)
[18]
  Potency: inactive
[11]
  Potency: inactive
[20]
  Potency: inactive
[12]
  Potency: inactive
[19]
  Potency: inactive
[13]
  Potency: inactive
[14]
  Potency: 55.3 µM (active) and inactive
[15]
  Potency: inactive
